# This is a sample that favours compounds with a hit; in the whole collection about 6.9% have one here.
# ASM inhibitor = blocks human secretory acid sphingomyelinase | Potency, µM (titrated, usually from 57.5 µM), without a hit: at the highest dose activity change, negative = inhibition, usual class: inhibitors | placental ASM, HMU-PC fluorogenic substrate, 60 min | 340,000 compounds, 0.006% hits | P17405; further: potency means the concentration at half of the fitted maximal effect
# Target sequence (P17405 47-631 limits assumed): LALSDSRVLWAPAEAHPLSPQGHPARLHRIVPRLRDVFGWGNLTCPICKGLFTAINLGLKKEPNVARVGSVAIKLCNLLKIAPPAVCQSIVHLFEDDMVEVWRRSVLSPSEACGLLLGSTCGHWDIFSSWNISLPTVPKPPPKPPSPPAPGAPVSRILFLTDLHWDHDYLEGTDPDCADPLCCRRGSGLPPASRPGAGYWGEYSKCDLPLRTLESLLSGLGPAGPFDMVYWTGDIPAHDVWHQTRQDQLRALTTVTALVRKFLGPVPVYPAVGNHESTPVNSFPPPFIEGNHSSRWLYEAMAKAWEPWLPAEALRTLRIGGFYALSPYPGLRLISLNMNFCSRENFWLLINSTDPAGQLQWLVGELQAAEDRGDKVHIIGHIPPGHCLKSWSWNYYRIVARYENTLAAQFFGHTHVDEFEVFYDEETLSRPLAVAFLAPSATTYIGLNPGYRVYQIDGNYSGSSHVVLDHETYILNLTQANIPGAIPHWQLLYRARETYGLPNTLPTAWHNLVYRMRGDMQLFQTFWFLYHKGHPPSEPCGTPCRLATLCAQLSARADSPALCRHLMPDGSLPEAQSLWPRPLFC
#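 Human placenta-derived ASM enzyme was preincubated with compound for 10 minutes at room temperature, then given fluorogenic substrate HMU-PC0 (9 uM final) for 60 minutes at 37 °C; a pH 10 stop preceded fluorescence reading at Ex 386/Em 447 nm.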
# SW480 rereplic = inducers of DNA re-replication in SW480 colon cancer cells | SW480 DNA re-replication, Hoechst DNA content imaging, 48 h | Potency, µM (doses to about 46.1 µM), inactives show at the top dose re-replication activation, most hits filed as activators | 340,000 compounds, 1.8% hits; further: potency means the concentration at half of the fitted maximal effect; % of control where 0% means no effect; nearly all actives have a fitted effect of over 55% in size
#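 First, 250 cells per well were seeded. Next, compound or vehicle (23 nL) was pinned in, plates sat 48 hr at 37 C. Finally Hoechst was added for 40 min before fluorescence scanning.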
# KB-3-1 tox = kills parental KB-3-1 adenocarcinoma cells; KB-3-1 viability, CellTiter-Glo ATP luminescence, 72 h; Potency, µM (highest dose often 46.1 µM), hits mostly cytotoxic; 400,000 compounds, 1.4% hits; further: potency means the concentration at half of the fitted maximal effect; on the % scale 0 is the no-effect control and ±100 the full control effect; nearly all actives have a fitted effect of over 60% in size
#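 Using CellTiter-Glo luminescence, growth of non-resistant KB-3-1 adenocarcinoma cells is assessed 72 h after pin-tool compound addition at 37 °C. Normalized responses across the concentration series yield fitted curves.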
# KB-V1 MDR tox = kills drug-selected multidrug resistant KB-V1 cells. AID 1347076. Potency, µM (series often up to 46.1 µM), actives largely listed as cytotoxic. KB-V1 MDR cells viability, CellTiter-Glo, 72 h. 400,000 compounds, 3.4% hits; further: potency means the concentration at half of the fitted maximal effect; on the % scale 0 is the no-effect control and ±100 the full control effect; nearly all actives have a fitted effect of over 60% in size
#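 Cytotoxicity via CellTiter-Glo luminescence after 72 h compound exposure at 37 degrees C. Cells: drug-selected KB-V1 line, DMEM phenol-red free plus 10% FBS. Compounds tested at multiple concentrations; normalized data fitted to concentration-effect curves.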
# MCF10A rereplic = DNA re-replication induction in MCF 10a cells | MCF 10A DNA re-replication, Hoechst nuclear intensity, 48 h | Potency, µM (titrated, usually from 46.1 µM), without a hit: at the top dose activity, positive = re-replication, hits mostly activators | 350,000 compounds, 2.9% hits | AID 624296; further: potency means the concentration at half of the fitted maximal effect; % of control where 0% means no effect; nearly all actives have a fitted effect of over 50% in size
# Giardia kill = kills Giardia lamblia; Giardia lamblia trophozoite viability; activity change, % at 7.66 µM, hits read low; 340,000 compounds, 0.15% hits; in the data active means activity change below about -80%; inconclusive means between about -30% and that limit;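 further: parasites exposed to compound for two days anaerobically before the ATP read; on the % scale 0 is the no-effect control and ±100 the full control effect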
#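 Anaerobic 48 hrs incubation at 37 deg C of 100 trophozoites/well with test compounds; ATPLite 1-Step luminescence, 15-30 min RT, reports cellular ATP as viability.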
# Starred values were filed as active, the others as inactive; i = inactive; u = inconclusive; x = not tested or not shown. Unless noted, the call rests on the fitted dose curve; in most records, active means well fitted curve in the direction sought with a large enough effect; inconclusive means small, poorly fitted or top-dose-only effect, or another doubt; inactive means no such curve, though single readings can be large; an effect the other way counts as inactive or inconclusive.
SMILES,ASM inhibitor,SW480 rereplic,KB-3-1 tox,KB-V1 MDR tox,MCF10A rereplic,Giardia kill
CCOc1ccc(NC(=NCc2ccc3c(c2)OCO3)SC2CC(=O)N(c3ccc(OCC)cc3)C2=O)cc1 (configuration not stated),-1%,16%,i,u,21µM*,0
CCOCCCNC(=S)Nc1ccc2nc(N3CCCC3)cc(C)c2c1,383%,-62%,i,7.3µM*,1%,-4
CSc1cccc(CN2CCC(CO)(Cc3cccc(C(F)(F)F)c3)CC2)c1,0%,21%,i,u,u,-30
O=C(CNC(=O)c1ccc(F)cc1)N/N=C/c1cc(Br)ccc1OC(=O)/C=C/c1ccco1,-3%,u,u,i,u,-11
CCOCCCNC1=C(Cl)C(=O)c2ccccc2C1=O,-9%,u,u,i,u,11
CC(C)CCN(CCC(C)C)CC(O)Cn1c2ccccc2c(=O)c2ccccc21 (configuration not stated),i,u,i,u,3.3µM*,-29
O=C1C=C(N2CCOCC2)c2cccc3cccc1c23,x,x,i,u,x,x
Cc1nn(Cc2ccccc2)c(C)c1NC(=O)c1ccc([N+](=O)[O-])cc1[N+](=O)[O-],-1%,16µM*,i,u,-41%,8
COC(=O)c1ccc(Oc2nc3c(c(=O)n(C)c(=O)n3C)n2Cc2ccc(Cl)c(Cl)c2)cc1,x,x,i,i,x,x
CCNC(=S)Nc1ccc(N(c2ccccc2)C(C)C)cc1,-14%,9%,21µM*,13µM*,u,-4
Cc1c(Cl)cccc1NC(=O)N1CCN(Cc2cc(=O)n3nc(-c4ccccc4F)sc3n2)CC1,x,x,i,u,x,x
Cc1cc(NC(=O)c2cccc(S(=O)(=O)N3CCCCCC3)c2)n(-c2ccccn2)n1,-5%,5%,i,u,-6%,6
O=C(NNC(=O)c1ccccc1Br)c1ccc(SCC2CCCO2)c([N+](=O)[O-])c1 (configuration not stated),-1%,1%,i,23µM*,u,-7
O=C(/C=C/c1ccco1)NC(=S)Nc1nc(-c2ccc3ccccc3c2)cs1,-1%,u,4.6µM*,5.2µM*,1.2µM*,u
COc1cc(-c2nc3ccc(C)cn3c2NCc2ccccc2)ccc1SC1CCCCC1,i,u,i,u,18µM*,-4
Cc1ccc(Cl)c2sc(NC(=O)C3=COCCO3)nc12,-5%,-1%,i,i,u,-14
COc1ccc(OC(C)C(=O)NCc2nc(-c3cccc(C)c3)no2)cc1 (configuration not stated),x,x,i,i,x,x
COc1ccc(S(=O)(=O)N2CCN(CCC(=O)Nc3ccc(F)cc3)CC2)cc1,0%,u,u,5.2µM*,8%,10
COc1ccccc1CNC(=O)C(Cc1ccccc1)NS(=O)(=O)c1ccc2c(c1)CCN2C(C)=O (configuration not stated),x,x,i,i,x,x
COc1cc2c3c(c1OC)-c1cc4c(cc1CC3(C#N)N(C(=O)c1ccccc1)CC2)OCO4 (configuration not stated),-4%,0%,i,3.3µM*,10%,-1
CCS(=O)(=O)N1CCC(C(=O)NCCCOC)CC1,0%,15µM*,i,i,u,3
COc1ccc(Cl)cc1C(=O)Nc1nnc2n1CCS2,x,x,i,i,x,x
CCOc1ccc(CNS(=O)(=O)c2ccc(-c3coc(C)n3)cc2)cc1OC,x,x,u,23µM*,x,x
CCN(CC)c1ccc2c(C)c(-c3ccc(N)cc3)c(=O)oc2c1,308%,8.2µM*,u,i,3.7µM*,-5
O=C(Nc1ccc(NC(=O)c2cccc([N+](=O)[O-])c2)cc1)c1cccc([N+](=O)[O-])c1,-4%,14%,i,i,-6%,0
CCCCc1ccc(NS(=O)(=O)c2ccc(N3CCCCS3(=O)=O)cc2)cc1,x,x,i,u,x,x
CCCCc1c(-c2ccccc2OC)ncn1CCc1cccc(F)c1,x,x,u,16µM*,x,x
CN(C)c1ccc(C2=Cc3ccccc3C2)cc1,x,x,u,i,x,x
